# Several values for one entry are separate records, joined by “and”; a condition that tells them apart may be missing. Equal entries are not always repeated. Where two headings read alike, the source gives them in different places.
# Columns and labels:
# NDR1 = system: T1, NDR1; settings: n = 1
# T1 construct: gene STK38
# NDR2 = settings: concentration: 1 μM, replicates: in singlicate; n = 1
# NEK10 = settings: n = 1
# NEK11 = settings: concentration: 1 μM, replicates: in singlicate; n = 1
# NEK1 = settings: concentration: 1 μM, replicates: in singlicate; n = 1
# NEK2 = settings: n = 1
# NEK3 = settings: n = 1
# NEK4 = settings: n = 1
# NEK5 = settings: n = 1
# NEK6 = settings: concentration: 1 μM, replicates: in singlicate; n = 1
# [1] = concentration: 1 μM, replicates: in singlicate
# [2] = concentration: 1 μM,replicates: in singlicate, 1 µM
# 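Also: KINOMEscan kinase panel screen.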
Structure (SMILES),%Inh (NDR1; [1]) [%],%Inh (NDR2) [%],%Inh (NEK10; [1]) [%],%Inh (NEK11) [%],%Inh (NEK1) [%],%Inh (NEK2; [1]) [%],%Inh (NEK3; [1]) [%],%Inh (NEK4; [1]) [%],%Inh (NEK5; [1]) [%],%Inh (NEK6) [%],%Inh (NDR1; [2]),%Inh (NEK10; [2]),%Inh (NEK2; [2]),%Inh (NEK3; [2]),%Inh (NEK4; [2]),%Inh (NEK5; [2])
C[C@@H]1CCCCN1c1cc(-c2ccc3c(N)n[nH]c3c2)nc(N)n1 [GSK2258759],24,12,0,0,0,3,10,0,8,0,–,–,–,–,–,–
O=C(O)COc1ncnc2cc(-c3ccc4[nH]ncc4c3)sc12,24,0,48,1,0,0,87,10,25,22,–,–,–,–,–,–
CCCc1ccc(S(=O)(=O)NC2CCN(c3ccnc(Nc4ccc(F)cc4)n3)C2)cc1 (stereo not drawn) [GSK1379715],0,0,3,1,88,0,4,5,10,0,–,–,–,–,–,–
Cn1ccc2ncnc(Oc3ccc(Nc4nc5ccccc5[nH]4)cc3)c21,0,10,0,0,0,0,0,99.9,0,0,–,–,–,–,–,–
Cc1ccccc1-n1cnc2c(N)ncnc21 [SKF-97510],0,20,0,0,11,0,0,0,9,0,–,–,–,–,–,–
Cc1cccc(-c2nc(C)cc(Nc3ccncc3)n2)n1 [GSK257997],7,0,27,0,0,0,0,0,20,0,–,–,–,–,–,–
COc1ccc(C2=C(Nc3cccc(C(=O)O)c3)C(=O)NC2=O)cc1 [SB-390765],2,13,2,30,0,10,31,23,0,13,–,–,–,–,–,–
Cl.O=C(Nc1cccc(-c2nn3ncccc3c2-c2ccnc(Nc3cccnc3)n2)c1)c1c(F)cccc1F [GSK312879],0,0,7,0,0,14,0,23,0,0,–,–,–,–,–,–
Cc1cccc(-c2nc(Nc3ccc4[nH]ncc4c3)c3ccccc3n2)n1 [GW857175],26,5,54,7,0,4,18,27,8,3,–,–,–,–,–,–
CN1C(=O)C(Nc2ccc(Cl)c(C(=O)O)c2)=C(c2ccc(Cl)cc2)C1=O [SB-404290],0,1,0,30,0,5,0,21,0,0,–,–,–,–,–,–
Cc1cccc(-c2cc(Nc3ccncc3)c3ccccc3n2)n1 [GSK223675],0,0,0,0,0,0,17,0,0,0,–,–,–,–,–,–
CC(C)(C)c1ccc(C(=O)Nc2cn3cc(Cl)ccc3n2)cc1,99.7,0,4,0,0,0,21,0,0,0,–,–,–,–,–,–
CS(=O)(=O)c1ccc(-c2c(-c3ncn[nH]3)sc(N3CCOCC3)c2C#N)cc1,18,0,36,0,4,0,40,0,7,31,–,–,–,–,–,–
O=C(Nc1n[nH]c2nc(-c3nccs3)c(Br)cc12)C1CC1 [SB-742251],0,0,0,48,0,0,8,21,10,0,–,–,–,–,–,–
Cc1ccc(NC(=O)Nc2cccc(Cl)c2)cc1-c1ccc(C(=O)Nc2ccncc2)cc1 [GSK1398468],25,0,3,0,0,2,16,0,20,0,–,–,–,–,–,–
COc1ccc2nc(-c3cccc(C)n3)nc(Nc3ccncc3)c2c1 [GSK204919],0,0,3,7,0,0,0,11,17,0,–,–,–,–,–,–
NC(=O)c1nnc2ccccc2c1N,20,0,85,0,0,16,31,4,3,10,–,–,–,–,–,–
CSc1nn2c(=O)cc(N3CCOCC3)nc2n1Cc1cccc(C(F)(F)F)c1C [GSK2363608],–,0,–,0,0,–,–,–,–,0,17% and 8%,8% and 28%,100% and 1%,14% and 3%,0% and 16%,23% and 0%

Structure (SMILES),%Inh (NDR1; [1]) [%],%Inh (NDR2) [%],%Inh (NEK10; [1]) [%],%Inh (NEK11) [%],%Inh (NEK1) [%],%Inh (NEK2; [1]) [%],%Inh (NEK3; [1]) [%],%Inh (NEK4; [1]) [%],%Inh (NEK5; [1]) [%],%Inh (NEK6) [%],%Inh (NDR1; [2]),%Inh (NEK10; [2]),%Inh (NEK2; [2]),%Inh (NEK3; [2]),%Inh (NEK4; [2]),%Inh (NEK5; [2])
CCn1c(-c2cccnc2O)nc2cnccc21 [SB-736715],0,0,0,0,0,0,21,0,0,0,–,–,–,–,–,–
Nc1ncnc2[nH]c(-c3ccccc3)nc12 [AH5015],0,0,49,71,4,18,53,26,32,0,–,–,–,–,–,–
CC1=C(C(=O)Nc2cc3cn[nH]c3cc2F)C(c2ccc(C(F)(F)F)cc2)CC(=O)N1 (stereo not drawn) [GSK429286],23,0,7,0,0,0,6,24,0,0,–,–,–,–,–,–
COC(=O)c1c(-c2ccccc2)c2cc(OC)ccc2c(=O)n1Cc1ccccc1,0,3,0,0,7,9,16,11,0,0,–,–,–,–,–,–
COc1cc2ncnc(Nc3ccc4nc(-c5ccccc5)[nH]c4c3)c2cc1OC.Cl [GW282450],17,0,14,2,0,0,0,4,29,0,–,–,–,–,–,–
COc1cc(Nc2nccc(N3CCC(NC(=O)Nc4cc(C)ccc4C)C3)n2)cc(OC)c1OC (stereo not drawn) [GSK1379762],0,0,20,0,22,25,9,4,91.6,1,–,–,–,–,–,–
Nc1nc(-c2nccs2)c(-c2ccnc3ccccc23)s1 [GW693542],17,30,19,12,0,0,4,0,3,0,–,–,–,–,–,–
COc1ccc(CNC(=O)NC2CCN(c3ccnc(Nc4cc(OC)c(OC)c(OC)c4)n3)C2)cc1 (stereo not drawn) [GSK1379748],21,44,6,18,8,0,20,30,93.1,0,–,–,–,–,–,–
O=c1cc(N2CCOCC2)nc2n(Cc3cccc(Cl)c3Cl)ccn12 [GSK2286295],12,0,0,0,0,4,1,6,4,0,–,–,–,–,–,–
Cc1csc(-c2nc(Nc3ccncc3)c3ccccc3n2)n1 [GW869640],27,25,17,9,0,0,19,28,0,4,–,–,–,–,–,–
Cc1cccc(-c2nc(Nc3ccncc3)c3ccccc3n2)n1 [GW855857],8,6,0,0,0,0,30,0,10,21,–,–,–,–,–,–
Cc1cc(NCC(c2ccccc2)c2ccccc2)nc(NCc2ccc(C(F)(F)F)cc2)n1 [GW497681],10,16,0,0,0,0,0,0,0,0,–,–,–,–,–,–
Cn1ccc2ncnc(Oc3cccc(C(=O)Nc4ccccc4)c3)c21,14,0,0,0,0,0,0,0,0,17,–,–,–,–,–,–
COc1cccc(NC(=O)NC2CCN(c3ccnc(Nc4ccc(F)cc4)n3)C2)c1 (stereo not drawn) [GSK1379721],9,27,0,2,0,1,6,0,29,0,–,–,–,–,–,–
O=C1NC(=O)C(N2CCc3ccccc32)=C1c1ccccc1Cl [SB-373598],12,0,18,0,0,1,7,15,9,0,–,–,–,–,–,–
Cc1ccc(C(=O)Nc2ccc(Nc3ccnc4cc(-c5ccccn5)ccc34)cc2O)cc1.Cl [GW440146],6,0,0,2,0,0,0,14,0,0,–,–,–,–,–,–
COc1ccc(Nc2nccc(NCCNC(=O)Nc3ccccc3F)n2)cc1 [GSK1379901],26,0,13,0,0,0,19,0,3,0,–,–,–,–,–,–
COc1ccccc1CNC(=O)c1cc(C(=O)c2ccccc2C)c[nH]1 [GSK364507],0,0,6,0,0,0,8,14,13,17,–,–,–,–,–,–
